Results from PubChem BioAssay (Tox21).
Results filed as inconclusive are left out. Where a call stands in place of a potency, no number is given. Calls of active or inactive are those of the source. The call rests on the fitted dose curve; in most records, active means well fitted cell-killing curve with a large enough effect in the repeat runs; inconclusive means weak or mixed curves, or effect the other way; inactive means flat fitted curve, though single readings scatter.

test: qHTS assay to identify small molecule antagonists of the estrogen related receptor signaling pathway with the pleiotropic PPARgamma coactivator (PGC) cell viability counter screen (AID 1224822;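 further: viability read after 17.5 h compound exposure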); details: ERR/PGC reporter cell line viability counter screen; series mostly up to 46.1 µM
Excerpt: National Center for Advancing Translational Sciences [NCATS]
NIH Chemical Genomics Center [NCGC]
U.S. Environmental Protection Agency [EPA]
National Institutes of Environmental Health Sciences [NIEHS]
National Toxicology Program [NTP]
U.S. Food and Drug Administration [FDA]
Estrogen related receptors (ERRs), the first orphan nuclear receptors discovered, play an important role in the control of cellular energy metabolism. ERRs are required for high-energy production in response to the environmental challenges. The pleiotropic PPARgamma coactivator (PGC) is a major partner of ERR and a key regulator in energy homeostasis. Together they have been implicated in the etiology of metabolic disorders such as Type 2 diabetes and metabolic syndrome. ERR-alpha was also identified as an adverse marker for breast cancer progression; ERR-alpha-positive tumors have a poor prognosis. To screen and to identify environmental compounds that perturb the ERR and PGC/ERR signaling pathways could provide valuable information for potential therapeutic or preventive measures in the treatment of metabolic disease. To differentiate true PGC/ERR antagonists or agonist from cytotoxic substances, the assay is multiplexed with cell viability assay.
Tox21 Assay Protocol Summary:
The PGC/ERR cells were dispensed at 2,000 cells/5 ul/well in 1536-well white plates using a Multidrop dispenser. After the assay plates were incubated at a 37 C/5% CO2 incubator for 6 hours, 23 nL of compounds dissolved in DMSO, positive and negative controls or DMSO only was transferred to the assay plate by a pin tool. The plates were incubated at 37 C for 17.5 hours. 1 ul/well of CellTiter-Fluor reagent was added into the assay plates using a Flying Reagent Dispenser. After 30 min incubation at 37 C/5% CO2, the fluorescence intensity in the plates was measured using a ViewLux plate reader.
Potency means the concentration at half of the fitted maximal effect.

| Structure (SMILES) | Potency |
| --- | --- |
| CCCCN(CC)c1nc(C)nc2c1c(C)cn2-c1c(C)cc(C)cc1C | 16.8 µM (active) |
| CN[C@H](CC(=O)O)C(=O)O | inactive |
| COc1cc2ncnc(Nc3cccc(Cl)c3)c2cc1OC | inactive |
| CCN(CC)CCNC(=O)c1ccc(NS(C)(=O)=O)cc1 | inactive |
| O=c1[nH]ccc2c(O)cccc12 | inactive |
| CC1CCN(CC[C@H]2CCCN2S(=O)(=O)c2cccc(O)c2)CC1 | inactive |
| COc1ccc(-c2ccc(N)[n+](CCCC(=O)O)n2)cc1 | inactive |
| Nc1nc(Nc2ccccc2)nc2c1ncn2[C@@H]1O[C@H](CO)C(O)[C@H]1O (stereo not given in full) | inactive |
| O=[N+]([O-])c1cccc2c(Br)[nH]nc12 | inactive |
| OC[C@H]1O[C@H](n2cnc3c(N[C@H]4CCC[C@@H]4O)ncnc32)[C@H](O)[C@@H]1O | inactive |
| NC1CONC1=O (stereo not given) | inactive |
| OC[C@H]1O[C@@H](n2cnc3cncnc32)[C@H](O)[C@@H]1O | inactive |
| CC[C@H](NC(=O)c1c(C)c(-c2ccccc2)nc2ccccc12)c1ccccc1 | inactive |
| N[C@@H](CS(=O)O)C(=O)O | inactive |
| c1ccc(C2CN3CCSC3=N2)cc1 (stereo not given) | inactive |
| COC(=O)C1=CO[C@@H](O)[C@@H]2C(CO)=CC[C@H]12 | inactive |
| N[C@H](C(=O)O)[C@H](O)C(=O)O | inactive |
| CC(C)(Sc1ccc(CCN(CCCCC2CCCCC2)C(=O)NC2CCCCC2)cc1)C(=O)O | inactive |
| C=C[C@H]1CN2CC[C@@H]1C[C@@H]2[C@@H](O)c1ccnc2ccc(OC)cc12 | inactive |
| [Li+] | inactive |

| Structure (SMILES) | Potency |
| --- | --- |
| O=C(Nc1nc2ccccc2n1CCN1CCOCC1)c1cccc([N+](=O)[O-])c1 | inactive |
| CCOC(=O)N1CCN(/[N+]([O-])=N/Oc2ccc([N+](=O)[O-])cc2[N+](=O)[O-])CC1 | 13.9 µM (active) |
| O=C1OC(=O)C2C3CCC(O3)C12 (stereo not given) | inactive |
| Nc1ncnc2c1ncn2[C@@H]1O[C@H](CO)C(O)[C@H]1O (stereo not given in full) | inactive |
| Cn1cnc2c(NCc3ccccc3)nc(NCCO)nc21 | inactive |
| COc1ccc(CCN(C)CCc2ccc(OC)c(OC)c2)cc1OC | inactive |
| O=c1c2ccccc2nc2n1CCc1c-2[nH]c2ccccc12 | inactive |
| CCCCS(=N)(=O)CCC(N)C(=O)O (stereo not given) | inactive |
| NCCC1CCCC(CCN)N1 (stereo not given) | inactive |
| N[C@@H](Cc1cnc[nH]1)C(=O)O | inactive |
| N#Cc1cc2nc(O)c(O)nc2cc1[N+](=O)[O-] | inactive |
| O=Nc1ccc2oc(=O)ccc2c1 | inactive |
| CC(N)=NCCCC[C@@H](N)C(=O)O | inactive |
| O=C(O)C1=CCNCC1 | inactive |
| Cc1cccc(C(=O)NCN2CCN(c3ccccc3C#N)CC2)c1 | inactive |
| Fc1ccc(CN(C2=NCCN2)c2c(Cl)cccc2Cl)cc1 | inactive |
| Cn1c(=O)c2[nH]c(C3CCCC3)nc2n(C)c1=O | inactive |
| CN1CCc2ccccc2Cc2[nH]c3ccccc3c2CC1 | inactive |
| N#Cc1cc([N+](=O)[O-])c2sc(C(N)=O)[n+]([O-])c2c1 | inactive |
| COc1cc2c(CCNC(C)=O)c[nH]c2cc1Cl | inactive |
